These results are taken from PubChem BioAssay (Tox21).

Results filed as inconclusive are left out. A call without a number means that no potency is given here. A structure can be active in one record and inactive in another. Active and inactive are the calls of the source. Calls come from the whole dose curve; as a rule, active = well fitted curve in the direction sought with a large enough effect in the repeat runs; inconclusive = weak or mixed curves; inactive = no such curve, though single readings can be large; an effect the other way counts as inactive or inconclusive.
Note: nearly all actives have a fitted effect of over 50% in size.

The nature of the first test: qHTS RealTime-Glo MT Cell Viability Assay in HepG2 cells - 16 hour (AID 1224885). Conditions: RealTime-Glo luminescence; series mostly up to 76.8 µM. In outline: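 HepG2 cells were seeded at 600 cells/well together with NanoLuc luciferase and a cell-permeant prosubstrate, preincubated 5 h at 37 C/5% CO2, then pin-dosed with compounds in DMSO. Nonlytic luminescence from viable cells was read at each time point.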
Turning to `Nc1ccccc1[N+](=O)[O-]`, the call was inactive.

Regarding `C=C(C)C(=O)O[C@H]1C[C@@H]2CC[C@@]1(C)C2(C)C`, the call was inactive.

As to `OCC(CO)(CBr)CBr`, the compound was called inactive.

As for `CC(=O)Nc1ccccc1`, the outcome was inactive.

For `CCCCOC(=O)COc1ccc(Cl)cc1Cl`, the compound was classed as inactive.

As for `CCCCC(CC)COC(=O)CCCCC(=O)OCC(CC)CCCC` (centres undefined), the outcome was inactive.

For `C[C@H]1C[C@H]2[C@@H]3CCC4=CC(=O)C=C[C@]4(C)[C@@]3(F)[C@@H](O)C[C@]2(C)[C@@]1(O)C(=O)CO`, the result was inactive.

For `O=P(OC(CCl)CCl)(OC(CCl)CCl)OC(CCl)CCl`, the compound was classed as inactive.

On to `Cc1ccc(N(C)C)cc1`, for which the compound was called inactive.

Regarding `COc1ccc(NC(C)=O)cc1N`, the result was inactive.

As for `C/C=C1/CC2C=CC1C2` (centres undefined), the compound was called inactive.

Take `C#CCN(C)Cc1ccccc1`: the compound was classed as inactive.

For the compound `C=C(C)C(=O)OCCOCCOCCOC(=O)C(=C)C`, the compound was classed as inactive.

Consider `CC(C)CC(=O)CC(C)C`, for which the result was inactive.

As for `CCC(O)OCCCOC` (centres undefined), the compound was called inactive.

For the compound `OCc1cccnc1`, the call was inactive.

As to `CC1=CCC2CC1C2(C)C` (centres undefined), the compound was called inactive.

As to `O=C(O)c1ccc2c(c1)C(=O)OC2=O`, the outcome was inactive.

Consider `CCCCCOC(C)=O`, for which the compound was classed as inactive.

Turning to `O=C=NCCCCCCN=C=O`, the result was inactive.

On to `CCc1ccc(CCOc2ccc(CC3SC(=O)NC3=O)cc2)nc1` (centres undefined), for which the call was inactive.

The next test can be described thus: qHTS RealTime-Glo MT Cell Viability Assay in HEK293 cells - 24 hour (AID 1224886). Note: potency is the fitted concentration of half-maximal effect. Conditions: RealTime-Glo luminescence; series mostly up to 76.8 µM. In outline: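 HEK293 cells were seeded at 600 cells/well together with NanoLuc luciferase and cell-permeant prosubstrate, preincubated 5 h at 37 C/5% CO2, then given compound in DMSO by pintool. Luminescence from viable-cell prosubstrate reduction was read repeatedly over 40 h.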
A general note: Quantitative high-throughput screening tests each substance at several concentrations.
For `CCCCN(CCCC)CCCC`, the Potency result is “inactive”.

Consider `CCOC(=O)NNc1nncc2ccccc12`, for which the Potency entry is “inactive”.

As to `C[Si](O[Si](C)(C)C)O[Si](C)(C)C`, the Potency result was “inactive”.

Consider `N[C@@H](Cc1cc(I)c(Oc2cc(I)c(O)c(I)c2)c(I)c1)C(=O)O`, for which the Potency entry was “inactive”.

For the compound `O=C(O)c1ccccc1C(c1ccc(O)cc1)c1ccc(O)cc1`, the Potency result is “inactive”.

Take `CCCCCCCCC/C=C/CC1CC(=O)OC1=O` (centres undefined): the Potency entry is “inactive”.

In the case of `C#C[C@]1(O)CC[C@H]2[C@@H]3CCC4=CC(=O)CC[C@@H]4[C@H]3CC[C@@]21C`, the Potency result was “inactive”.

On to `CCCCCC(N)=O`, for which the Potency result is “inactive”.

Regarding `O=C(O)c1ccc(C(=O)O)cc1`, the Potency result was “inactive”.

Consider `CC1CCC(C(C)C)C(O)C1` (centres undefined), for which the Potency entry is “inactive”.

In the case of `CC1CCC2CC1C2(C)C` (centres undefined), the Potency entry was “inactive”.

Take `CSCCC=O`: the Potency result was “inactive”.

Regarding `OCCOCCOCCO`, the Potency result was “inactive”.

`O=c1[nH]nnc2ccccc12`: the Potency result is “inactive”.

Consider `CC(=O)CC(=O)Nc1ccccc1C`, for which the Potency entry was “inactive”.

Consider `CN(C)CCC(c1ccccc1)c1ccccn1` (centres undefined), for which the Potency result was “inactive”.

With `CCCCCC/C(C=O)=C\c1ccccc1`, the Potency result was “inactive”.

As to `Nc1ccccc1[N+](=O)[O-]`, the Potency result was “inactive”.

Consider `C=C(C)C(=O)O[C@H]1C[C@@H]2CC[C@@]1(C)C2(C)C`, for which the Potency was 15.4 µM (active) and inactive.

As to `OCC(CO)(CBr)CBr`, the Potency result was “inactive”.

For `CC(=O)Nc1ccccc1`, the Potency entry is “inactive”.

`CCCCOC(=O)COc1ccc(Cl)cc1Cl`: the Potency entry was “inactive”.

As for `CCCCC(CC)COC(=O)CCCCC(=O)OCC(CC)CCCC` (centres undefined), the Potency entry was “inactive”.

Take `C[C@H]1C[C@H]2[C@@H]3CCC4=CC(=O)C=C[C@]4(C)[C@@]3(F)[C@@H](O)C[C@]2(C)[C@@]1(O)C(=O)CO`: the Potency entry was “inactive”.

Turning to `O=P(OC(CCl)CCl)(OC(CCl)CCl)OC(CCl)CCl`, the Potency was 24.4 µM (active).

Regarding `Cc1ccc(N(C)C)cc1`, the Potency entry is “inactive”.

Take `COc1ccc(NC(C)=O)cc1N`: the Potency entry is “inactive”.

Take `C/C=C1/CC2C=CC1C2` (centres undefined): the Potency result was “inactive”.

Turning to `C#CCN(C)Cc1ccccc1`, the Potency entry was “inactive”.

Turning to `C=C(C)C(=O)OCCOCCOCCOC(=O)C(=C)C`, the Potency result is “inactive”.

For the compound `CC(C)CC(=O)CC(C)C`, the Potency result was “inactive”.

Consider `CCC(O)OCCCOC` (centres undefined), for which the Potency entry was “inactive”.

As for `OCc1cccnc1`, the Potency entry is “inactive”.

`CC1=CCC2CC1C2(C)C` (centres undefined): the Potency result is “inactive”.

As to `O=C(O)c1ccc2c(c1)C(=O)OC2=O`, the Potency result was “inactive”.

In the case of `CCCCCOC(C)=O`, the Potency result was “inactive”.

As to `O=C=NCCCCCCN=C=O`, the Potency entry was “inactive”.

As for `CCc1ccc(CCOc2ccc(CC3SC(=O)NC3=O)cc2)nc1` (centres undefined), the Potency result was “inactive”.
